Shiga inhibitor: Shiga toxin inhibition | 290,000 compounds, 9.2% hits | inhibition, % at 38.7 µM | AID 2315 | Vero cells, Shiga toxin protein synthesis inhibition reporter; in the data active means inhibition mostly above about 28%, no sharp cut-off; inactive means mostly below about 43%
LmPK inhibitor: inhibitors of Leishmania mexicana pyruvate kinase; Potency, µM (highest dose often 57.5 µM), actives largely listed as inhibitors; purified LmPK, Kinase-Glo ATP luminescence, 1 h; 290,000 compounds, 0.37% hits
Target sequence (Q27686 whole entry, looked up): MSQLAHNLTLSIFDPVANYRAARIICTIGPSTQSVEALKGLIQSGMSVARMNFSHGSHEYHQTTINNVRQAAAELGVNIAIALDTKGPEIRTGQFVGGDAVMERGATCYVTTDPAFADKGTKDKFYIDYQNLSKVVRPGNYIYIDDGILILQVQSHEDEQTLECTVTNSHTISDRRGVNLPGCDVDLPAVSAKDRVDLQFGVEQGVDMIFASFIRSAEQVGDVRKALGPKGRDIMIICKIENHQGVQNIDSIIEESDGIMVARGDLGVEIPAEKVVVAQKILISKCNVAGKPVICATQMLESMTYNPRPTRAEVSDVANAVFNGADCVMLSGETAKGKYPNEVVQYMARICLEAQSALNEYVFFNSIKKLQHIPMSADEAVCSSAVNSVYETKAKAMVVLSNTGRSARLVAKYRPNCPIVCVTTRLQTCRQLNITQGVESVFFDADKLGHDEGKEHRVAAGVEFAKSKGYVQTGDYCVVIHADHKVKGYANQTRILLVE
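qHTS format; LmPK 0.1 nM; substrates PEP 0.5 mM and ADP 0.1 mM. One-hour room-temperature incubation, then coupled luciferase luminescence; 0.5 nM enzyme wells mark activation.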
Pf growth 96h: inhibits malaria parasite growth, 96 h. P. falciparum luciferase reporter growth, 96 h. Potency, µM (top dose mostly 28.7 µM), actives largely listed as inhibitors. 320,000 compounds, 6.9% hits. AID 504834
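96 h incubation, 37 C, 5% CO2, of luciferase-reporter P. falciparum-infected RBCs (2% hematocrit, 0.05% parasitemia final) with test compounds; endpoint luminescence.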
CHX counter: counter-screen for Shiga toxin inhibitors: cycloheximide protein synthesis inhibition; AID 2314; cell reporter, cycloheximide protein synthesis inhibition counterscreen; 300,000 compounds, 12% hits; max response, %; in the data active means max response mostly above about 13%, no sharp cut-off; inactive means mostly below about 14%; further: read at 38.3 µM for the half of the compounds with a filed dose
Pf growth 48h: P. falciparum growth inhibition at 48 hours (one generation); P. falciparum luciferase growth in erythrocytes, 48 h; Potency, µM (doses to about 28.7 µM), most hits filed as inhibitors; 310,000 compounds, 5.9% hits; AID 504832
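In quantitative HTS format, infected erythrocytes bearing luciferase-reporter parasites were treated for a single generation at 37 C. Luminescence after adding detection reagent served as the growth measure.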
Numbers stand for hits; i = inactive; ? = inconclusive; nt = no result shown; [ ] = dose if it differs, or a comment. Hits are enriched below; roughly 22% of the tested compounds scored in any of these assays. Unless noted, the call rests on the fitted dose curve; in most records, active means well fitted inhibition curve with a large enough effect; inconclusive means small, poorly fitted or top-dose-only effect, or another doubt; inactive means no such curve, though single readings can be large or run the other way.

SMILES	Shiga inhibitor	LmPK inhibitor	Pf growth 96h	CHX counter	Pf growth 48h
CN(C)S(=O)(=O)N1CCC(Oc2cccc(C(=O)NC3CCOC3)c2)CC1 (configuration not stated)	i	i	i	15	i
O=C(/C(=C/c1ccc(Cl)cc1)c1nc2ccccc2[nH]1)c1ccccc1	41	i	2.3µM	37	2.9µM
CCO[C@@H]1OC(C(=O)Nc2ccccc2)=C[C@H](c2ccccc2)[C@H]1CCCO	i	i	i	i	i
Cc1ccc(NC2=NCCC2)cc1Cl	i	i	?	i	i
S=C(NCCOCCOCCNC(=S)Nc1ccccc1)Nc1ccccc1	i	i	i	i	6.6µM
N#C/C(=N\Nc1cccc(Cl)c1)C(=O)c1ccccc1	i	i	i	i	i
Cc1c(Nc2ncnc3nc[nH]c23)c(=O)n(-c2ccccc2)n1C	i	i	i	i	i
Cc1ccc(C(=O)Nc2cccc3ccccc23)cc1	35.2	i	i	28.7	i
CCOc1ccccc1CN1CCNC(=O)C1CC(=O)NCCc1ccccn1 (configuration not stated)	i	i	?	i	i
Clc1ccccc1Nc1ncnc(-n2cccc2)n1	131	i	i	62	i
CC(=O)N1c2ccc(S(=O)(=O)N3CCC(C(=O)N4CCN(c5ccc(Cl)cc5)CC4)CC3)cc2CC1C (configuration not stated)	i	i	?	i	?
CCOC(=O)c1c(C)[nH]c(C)c1S(=O)(=O)N(C)CC(=O)NCc1cccc(C)c1	i	i	5.9µM	i	?
CC1(CCC(=O)N2CCCC(Nc3ccc(F)cc3)C2)CC1 (configuration not stated)	i	i	?	i	i
CC(C)OC(=O)c1c(N)n(Cc2ccco2)c2nc3ccccc3nc12	i	i	i	i	i
COc1ccc(-c2noc(Cc3ccc(Cl)cc3)n2)cc1OC	i	i	?	i	i
Cc1ccc(C(=O)Nc2ccncc2)c(Cl)c1	i	i	?	i	i
Cc1cc(C)n(CCC(=O)N=Nc2c(O)[nH]c3ccc(Br)cc23)n1	i	i	i	i	i
Cc1ccccc1N1CCN(S(=O)(=O)CC23CCC(CC2NC(=O)C(N)CCS(C)(=O)=O)C3(C)C)CC1 (configuration not stated)	i	nt	nt	i	nt
CCOC(=O)c1cnc2ccc(OC)cc2c1Nc1ccc(N2CCN(C)CC2)cc1	i	i	0.93µM	i	1.7µM
Cc1nc(-c2ccc3c(c2)OCO3)cs1	42.8	i	i	16.0	i
COc1ccc(CNC(=O)CCCn2nc(C)c([N+](=O)[O-])c2C)cc1OC	188.8	i	i	47.1	i
CCOC(=O)/C=C/c1cc(F)c(S(=O)(=O)N2CCN(S(=O)(=O)c3ccc4c(c3)OCCO4)CC2)cc1F	i	nt	nt	i	nt
Cc1csc(NC(=O)CCCc2cccs2)n1	48.1	i	i	46.4	i
O=C(NCCc1ccccc1)C(=O)c1cn(CC(=O)N2CCCC2)c2ccccc12	i	i	i	19	i
O=C1CNC(=O)/C1=C\N1CCN(C(c2ccccc2)c2ccccc2)CC1	i	i	3.3µM	i	i
SMILES	Shiga inhibitor	LmPK inhibitor	Pf growth 96h	CHX counter	Pf growth 48h
Cc1cc(C(=O)NCc2cccs2)c(C)o1	i	i	nt	i	i
CCc1ccc(NC(=O)c2cc(-c3ccc4c(c3)OCO4)on2)cc1	i	i	i	i	i
CCC(C(=O)OCC(=O)NC(=O)c1ccccc1)c1ccccc1 (configuration not stated)	nt	nt	i	nt	i
O=C(O)CCC(=O)NNC(=O)c1cccc(Cl)c1	i	i	i	i	i
COc1cc(C#Cc2c(-c3cncn3C)n(C)c3ccc(-c4ccc5[nH]ccc5c4)cc23)cc(OC)c1	nt	nt	0.828µM	nt	1.47µM
CN(C)/C=N/c1nc2ccc3c(c2s1)CCCC3	87	i	?	36	i
COC(=O)c1cc2ccsc2n1Cc1ccccc1F	i	i	11.7µM	i	i
COc1cc(/C=N/NC(=O)c2cccnc2)cc2c1OCO2	i	i	?	i	i
CSc1nc(N2CCN(Cc3ccc4c(c3)OCO4)CC2)c2ccccc2n1	i	i	?	i	?
CCOC(=O)N1CCN(CC(=O)c2ccc(O)c(C)c2O)CC1	i	i	i	31	i
CCOC(=O)CSc1nc2sc3c(c2c(=O)n1-c1ccc(OCC)cc1)CCN(C)C3	i	i	0.738µM	i	13.1µM
CCN1CCN(c2cc(C)nc(-c3ccccc3O)n2)CC1	i	i	?	i	?
C=CCSC1=C(C#N)C(c2ccccc2Cl)CC(=O)N1 (configuration not stated)	i	i	3.3µM	i	i
Clc1ccsc1-c1csc(-c2cccnc2)n1	i	i	?	33	nt
CCOC(=O)C(=O)/C(=C\N(C)C)c1onc(-c2c(F)cccc2Cl)c1C(=O)OC	i	i	i	i	i
Cc1ccc(-c2cc(C(=O)N3CCc4ccccc4C3)[nH]n2)cc1C	i	i	i	i	i
COc1ccc(Cl)cc1NC(=O)CN(C)CC(=O)Nc1ccccc1-c1ccccc1	i	i	12µM	i	?
OCc1cn(-c2ccccc2)nc1-c1ccc(-c2nn(-c3ccccc3)cc2CO)cc1	i	i	i	i	i
Cc1cc(NC(=O)CSc2nc(CCC3CCCC3)nc3ccccc23)no1	i	i	i	i	?
Cc1cc(C)c(-c2nc3ccccc3s2)[nH]1	96	i	i	32	i
O=C(CCc1nc2ccccc2c(=O)[nH]1)OCc1ccc(Cl)cc1Cl	i	i	i	i	i
CN(CC(=O)Nc1ccccc1C(F)(F)F)C(=O)COc1ncnc2ccccc12	i	i	i	i	i
CN(C(=O)c1cccnc1)c1nnc(-c2cccnc2)s1	i	i	?	i	i
COc1ccc(OC)c(NC(=O)Nc2nnc(N3CCCCC3C)s2)c1 (configuration not stated)	i	i	i	i	i
O=C(NCc1ccccn1)c1ccc(CNS(=O)(=O)c2ccc(F)cc2)cc1	i	i	i	i	i
SMILES	Shiga inhibitor	LmPK inhibitor	Pf growth 96h	CHX counter	Pf growth 48h
CCc1ccc(NC(=O)CSc2nc3ccccc3c(=O)n2CCCN2CCC(C)CC2)cc1	i	i	i	i	?
CCc1ccc(OCCn2cccn2)cc1	59.4	i	i	34.1	i
COc1ccccc1/C=N\Nc1ccccc1[N+](=O)[O-]	73	i	i	49	i
C=CCNC(=S)Nc1ccc(OC)c(S(=O)(=O)N2CCOCC2)c1	i	i	i	i	i
COc1ccc(OC)c(C(=O)CSc2nnc(-c3cccs3)n2C)c1	i	i	nt	i	?
CCCCn1c(N)c(N(CC)C(=O)c2cc3c(s2)CCCCC3)c(=O)[nH]c1=O	nt	nt	i	nt	i
CN(C)c1nc(NC(C)(C)C)nc(NC(C)(C)C)n1	i	i	i	i	15µM

Screening results (PubChem)
